Bioassay records as filed in PubChem BioAssay.
Hits are enriched below; roughly 2.8% of the tested compounds scored in any of these assays.
MITF TRPM1 inh = inhibitors of MITF-driven TRPM1 promoter in melanoma cells. SK-MEL-5 TRPM1 promoter luciferase, 24 h. inhibition, % at 12.5 µM. 0.83% of 330,000 active;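 active = mean inhibition across replicates of 60% or more, whatever share of single replicates reaches that level; inconclusive = some that reach 60%, reason not given; inactive = mean inhibition across replicates below 60%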
Peg3 promoter = reduces Peg3 promoter-driven luciferase expression in HeLa | HeLa PEG-Prom luciferase reporter, luminescence, overnight | inhibition, % at 20 µM | 1.7% of 360,000 active | AID 588405;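 active = inhibition of at least 50% at 20 µM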
KKLEB cytotox = reduces viability of KKLEB cystic fibrosis airway cells; KKLEB CF airway cells viability, ATPlite luminescence, overnight; stronger effect = lower value; cells stimulated with P. aeruginosa culture filtrate; activity change (cytotoxicity), % at 5 µM; 0.36% of 360,000 active; AID 602141;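 active = corrected activity change at or below -50% at 5 µM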
CF NFkB inh = inhibitors of cystic fibrosis induced NF-kB; KKLEB NF-kB-GFP reporter, PAF-induced, GFP fluorescence overnight; inhibition, % at 5 µM; 0.86% of 360,000 active;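 active = at least 50% inhibition at 5 µM, scaled per plate between neutral and stimulator controls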;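 also: PAF is a Pseudomonas aeruginosa culture filtrate used as stimulus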
B2AR ag = activates human beta-2 adrenergic receptor causing internalization; P07550; Am2.2-beta2AR cells, FAP receptor internalization, flow cytometry; response, % (concentration not given with the values); 0.43% of 340,000 active; AID 504454;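 active = response above a set limit, near 3 SD of response in nonfluorescent compounds, cut at about 42% in these data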
Target sequence (P07550 whole entry, looked up): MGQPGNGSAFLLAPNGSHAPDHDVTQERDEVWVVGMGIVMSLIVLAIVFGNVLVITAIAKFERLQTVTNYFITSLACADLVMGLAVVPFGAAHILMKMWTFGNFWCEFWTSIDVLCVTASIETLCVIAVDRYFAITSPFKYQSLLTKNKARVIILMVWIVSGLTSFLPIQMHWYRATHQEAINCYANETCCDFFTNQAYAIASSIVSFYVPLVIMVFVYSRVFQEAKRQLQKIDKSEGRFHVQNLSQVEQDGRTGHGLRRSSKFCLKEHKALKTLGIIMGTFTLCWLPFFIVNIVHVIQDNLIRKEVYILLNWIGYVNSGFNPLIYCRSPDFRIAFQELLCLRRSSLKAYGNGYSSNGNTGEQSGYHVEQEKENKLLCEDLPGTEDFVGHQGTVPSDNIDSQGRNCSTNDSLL
HIF-2a block = HIF-2a inhibition; 0.72% of 360,000 active; 786-0 RCC cells HIF-2a reporter, luciferase luminescence, overnight; inhibition, % at 18.8 µM;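 active = inhibition of the luminescence signal of 40% or more relative to plate controls, in a single-dose primary screen at 18.75 µM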
Mdm2 MdmX conf = confirmation of inhibitors of human Mdm2/MdmX interaction, set 2; 99% of 740 active; inhibition, % at 8 µM; SaOS-2 split-luciferase Mdm2/MdmX complementation, luminescence; shares compounds with HIF-2a block;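 active = mean inhibition of the luminescence signal across two replicates at or above 26 percent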
HIF-2a conf = HIF-2a inhibition, single concentration confirmation. inhibition, % at 18.8 µM. 56% of 1,800 active. 786-0 RCC cells, HIF-2a luciferase reporter luminescence, overnight. shares compounds with HIF-2a block;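 active = mean inhibition across four replicates of at least 40 percent at the single tested concentration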
HIF-1a counter = inhibits HIF-1a reporter, a counter-screen for HIF-2a inhibitors | shares compounds with HIF-2a block | 72% of 1,800 active | MiaPaCa-2 HIF-1a luciferase reporter, desferoxamine, overnight | inhibition, % at 18.8 µM;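 active = mean inhibition of the reporter signal across four replicates at the single tested dose of 50% or more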
Hits are given with their value; 0 = inactive; ? = inconclusive; - = not tested or not shown.

SMILES | MITF TRPM1 inh | Peg3 promoter | KKLEB cytotox | CF NFkB inh | B2AR ag | HIF-2a block | HIF-2a conf | HIF-1a counter | others
CCCNC(=O)c1cc2c(c(-c3cccc(-c4ccccc4F)c3)n1)[C@@H](CCO)N(C(=O)CC1CC1)C2 | - | - | - | - | - | 0 | - | -
Cc1ccc(NC(=O)c2nc(S(=O)(=O)Cc3ccccc3C)ncc2Cl)cc1C | 77.9 | 108.1 | -97.6 | 99.0 | 0 | 93.0 | - | - | Mdm2 MdmX conf=103.5
CCOC(=O)C1(C)CCN1C(=O)c1ccc(C(=O)OC)cc1 (stereo not drawn) | - | 0 | 0 | 0 | - | 0 | - | -
CCOC(=O)c1ccc(-c2ccc(N3C(c4cccc(OC)c4)=Cc4ccc(F)cc4C3CC(C)=O)cc2)cc1F (stereo not drawn) | - | - | - | - | - | 65 | 0 | 0
CCCCN(C)C(=O)c1sc(=O)n(Cc2ccc(Cl)c(Cl)c2)c1C | - | 0 | 0 | 0 | - | 0 | - | -
CCOC(=O)C(CSCC(=O)c1ccc(Cl)cc1Cl)NC(=O)OC(C)(C)C (stereo not drawn) | 0 | 0 | 0 | 0 | 0 | 0 | - | -
Cc1cc(C(=O)N2CCC2(C)C(=O)Nc2cccc3ccccc23)nn1C (stereo not drawn) | - | 0 | 0 | 0 | - | 0 | - | -
COc1ccc(C(=O)Nc2nc3ccccc3[nH]2)cc1 | 0 | 0 | 0 | 0 | 0 | 48.7 | 63.8 | 67.8
CN(C)CCNC(=O)c1cccc(-c2cnc3c(NC=O)cc(-c4cc(F)c(F)c(F)c4)cn23)c1 | - | 0 | 0 | 0 | - | 88 | 0 | 107
O=C(CN(c1cccc(C(F)(F)F)c1)S(=O)(=O)c1ccc(Cl)c([N+](=O)[O-])c1)NCc1ccccc1Cl | 0 | 101 | 0 | 0 | 0 | 70 | 0 | 104
O=c1[nH]c2ccc(Br)cc2c(=O)o1 | - | 0 | 0 | 0 | - | 44.3 | 44.6 | 0
O=C(NCCc1c[nH]c2ccccc12)OCCSS(=O)(=O)O | 0 | 0 | 0 | 0 | 0 | 0 | - | -
N#Cc1cc2cc(Cl)ccc2[nH]c1=O | - | - | - | - | - | 0 | - | -
CC(=O)Cn1ncc(Br)c(Br)c1=O | 99 | 98 | -83 | 96 | 0 | 97 | 95 | 105
O=[N+]([O-])c1ccc(O)c(-c2nc(-c3ccccc3)c(-c3cccs3)[nH]2)c1 | 0 | 0 | -60 | 62 | 0 | 0 | - | - | Mdm2 MdmX conf=95
CC(C)C[C@H]1CNC(=S)N1CC1CCN(CCCC2CCCCC2)CC1 | 0 | 0 | 0 | 0 | 0 | 0 | - | -
COc1ccc(CCNC(=O)c2cc3c(=O)n4cccc(C)c4nc3n(Cc3ccco3)c2=N)cc1OC | 0 | 0 | 0 | 0 | 0 | 60.0 | 0 | 0 | Mdm2 MdmX conf=0
Oc1ccc(C=NNC(=S)Nc2ccccc2)nc1 | - | 0 | 0 | 0 | - | 0 | - | -
C#CCN(C[C@@H]1[C@@H](OC(=O)NCc2ccco2)[C@@H](OC(=O)NCc2ccco2)CN(C(=O)OC(C)C)N1C(=O)OC(C)C)S(=O)(=O)c1ccc(C)cc1 | - | 0 | 0 | 0 | - | 43.7 | 0 | 89.1
CC(C)c1nnc(NC(=O)c2nc(S(=O)(=O)Cc3ccccc3)ncc2Cl)s1 | 82.6 | 104.8 | -87.3 | 99.8 | 0 | 91.6 | - | - | Mdm2 MdmX conf=101.7
O=C(N/N=C/c1c(O)ccc2ccccc12)Nc1ccccc1 | - | - | - | - | 0 | - | - | -
CCOCCCn1c(SCC(=O)NC2CCCCC2)nc2ccccc2c1=O | - | 0 | 0 | 0 | - | 0 | - | -
Clc1nc(-c2ccccc2)c2ccccc2n1 | 0 | 0 | 0 | 0 | 0 | 0 | - | -
O=C(Nc1nc(-c2cc(F)ccc2F)cs1)c1ccccn1 | 0 | 0 | 0 | 0 | 0 | 0 | - | -
O=C1CCCN1C1CCN(Cc2ccccc2)S(=O)(=O)N1 (stereo not drawn) | - | - | - | - | - | 0 | - | -
SMILES | MITF TRPM1 inh | Peg3 promoter | KKLEB cytotox | CF NFkB inh | B2AR ag | HIF-2a block | HIF-2a conf | HIF-1a counter | others
CCN(CC)CCNC(=O)c1cc2c(-c3ccc(Cl)cc3)nn(C)c2s1 | 62 | 88 | 0 | 0 | 0 | 58 | 0 | 88
Cc1ccc(NC(=O)CCOc2ccccc2C)cc1C | 0 | 0 | 0 | 0 | 0 | 0 | - | -
CCOC(=O)C1CCN(Cc2cc(=O)oc3c(C)c(C)ccc23)CC1 | 0 | 0 | 0 | 0 | 0 | 57.0 | 78.2 | 0
Cc1ccc(NC(=O)CN(C)C(=O)Cc2ccc(Cl)c(Cl)c2)cc1 | 0 | 0 | 0 | 0 | 0 | 0 | - | -
Cc1ccc(S(=O)(=O)N2CCOCC2)cc1NC(=O)CN1CCN(c2ccc(O)cc2)CC1 | 0 | 0 | 0 | 0 | 0 | 46 | 44 | 98
O=C1/C(=C/c2ccccc2)SC(=S)N1C1CCS(=O)(=O)C1 (stereo not drawn) | 0 | 0 | 0 | 0 | 0 | 0 | - | -
CC(=O)C(=Cc1ccc(Cl)cc1)C(=O)c1ccccc1 | - | 98.8 | 0 | 0 | - | 90.5 | 92.3 | 105.2
NC(=O)NC(=O)COC(=O)CCCSc1nc2ccccc2s1 | 0 | 0 | 0 | 0 | 0 | 70.6 | 82.9 | 61.8
O=C(CCl)Nc1cc(SCC(O)CO)cc([N+](=O)[O-])c1 (stereo not drawn) | 88.6 | 105.7 | -93.3 | 95.8 | 0 | 86.0 | 87.7 | 106.9
Cc1cccc(NC(=S)NNc2ncc(C(F)(F)F)cc2Cl)c1 | 0 | 0 | 0 | 0 | 0 | 50 | 57 | 0
CCOc1cc(/C=C\[N+](=O)[O-])ccc1OCC(=O)N1CCOCC1 | 93.9 | 78.1 | 0 | 0 | 67.3 | 82.6 | 88.3 | 84.9
Cc1cccc([C@@H]2[C@@H]3C(=O)N(Cc4ccccc4)C(=O)[C@@H]3[C@]3(Cc4ccccc4)C(=O)N(c4ccc(C(F)(F)F)cc4)C(=O)N23)c1 | 0 | 0 | 0 | 0 | 0 | 0 | - | - | Mdm2 MdmX conf=103.0
Cc1ccccc1CN1C(=O)CSCC1(C)C(=O)Nc1ccc2c(c1)OCCO2 (stereo not drawn) | - | - | - | - | - | 0 | - | -
Clc1cccc(Cc2c(C3CCCCC3)nc3ccc(Br)cn23)c1 | - | 0 | 0 | 0 | - | 0 | - | -
Cc1cccn2c(=O)c3cc(C(=O)NCc4ccco4)c(=N)n(CCc4ccccc4)c3nc12 | 0 | 0 | 0 | 0 | 0 | 0 | - | -
CC(C)N(c1ccccc1)c1ccc(NC(=O)[C@@H]2O[C@H](CO)[C@H](O)[C@H](O)[C@H]2O)cc1 | - | 0 | 0 | 0 | - | 0 | - | -
COc1ccc(-c2cc3nc(-c4ccccc4)cc(N4CCCC(O)C4)n3n2)cc1 (stereo not drawn) | 0 | 0 | 0 | 0 | 0 | 43 | 0 | 90
Oc1ccc(-c2cc(-c3ccc(O)cc3)nc(-c3ccccc3)n2)cc1 | 0 | 0 | 0 | 0 | 0 | 65.5 | 0 | 103.9
COc1ccccc1-c1cc(SC)c(C#N)c(=O)o1 | 0 | 82.0 | 0 | 0 | 0 | 41.9 | 0 | 0
CN(CCC#N)C(=O)CC1(Cc2ccccc2)CCOC(C)(C)C1 (stereo not drawn) | 0 | 0 | 0 | 0 | 0 | 0 | - | -
